# Measurements: PubChem BioAssay (NCATS)
# Records with an inconclusive call do not appear. A call without a number means that no potency is given here. Values without a mark were called inactive. The source made the active and inactive calls. Calls follow the shape of the dose curve; as a rule, active = well fitted curve in the direction sought with a large enough effect; inconclusive = small, poorly fitted or top-dose-only effect, or another doubt; inactive = no such curve, though single readings can be large; an effect the other way counts as inactive or inconclusive. Numbered stars: 1 amine (or outer) side, 2 acyl side, 3 side chain; on linkers, the order of the positions; unused ones are H or OH. Bridge positions count the residues as written; N and C are the ends. Square brackets hold non-standard residues; d marks the D form. Peptide text beside a SMILES is read from it. I, II: the chains in the order shown. Actinocin(9to1) = Cc1c2oc3c(C)ccc(C(=O)[*:1])c3nc-2c(C(=O)[*:2])c(N)c1=O; NMeV = CN[C@H](C(=O)O)C(C)C; Sar = CNCC(=O)O
# What was measured:
# [1] = qHTS of pediatric cancer cell lines to identify multiple opportunities for drug repurposing: Primary screen for TC32 cells (AID 1347089); settings: TC32 Ewing sarcoma viability, CellTiter-Glo luminescence, 48 h; series mostly up to 45.8 µM; also: nearly all actives have a fitted effect of over 60% in size
# How it was run: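 Measured quantity: luminescence from CellTiter-Glo, reflecting metabolically active TC32 cells following 48 h of compound. Curves came straight from multi-point titrations, with 8 or 11 points in primary and 11 in confirmatory screening.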
# [2] = qHTS of pediatric cancer cell lines to identify multiple opportunities for drug repurposing: Primary screen for DAOY cells (AID 1347090); settings: DAOY medulloblastoma viability, CellTiter-Glo luminescence, 48 h; series mostly up to 46 µM; also: nearly all actives have a fitted effect of over 55% in size
# How it was run: (§1)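 Eight- or eleven-point concentration series, 48 h treatment at 37 degrees C in growth media; readout CellTiter-Glo luminescence. Potency and efficacy were taken from the concentration-response curves.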
# [3] = qHTS of pediatric cancer cell lines to identify multiple opportunities for drug repurposing: Primary screen for NB-EBc1 cells (AID 1347095); settings: NB-EBc1 neuroblastoma viability, CellTiter-Glo luminescence, 48 h; series mostly up to 46 µM
# How it was run: (§2)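 Primary screen of approved and investigational compounds on cells in growth media at 37 degrees C, 5% CO2. MIPE set at 11-point and NPC set at 8-point dilutions; viability scored by ATP-based luminescence at 48 hours.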
# [4] = qHTS of pediatric cancer cell lines to identify multiple opportunities for drug repurposing: Primary screen for U-2 OS cells (AID 1347096); settings: U-2 OS viability, CellTiter-Glo luminescence, 48 h; series mostly up to 46 µM; also: nearly all actives have a fitted effect of over 50% in size
# How it was run: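 Cells (500-1,000/well) in growth media were settled 5 h at 37 degrees C, then given compounds for 48 h. Viability was read as CellTiter-Glo luminescence. Primary runs used MIPE at 11 points (0.78 nM-46 µM) and NPC at 8 points (0.59 nM-46 µM); follow-ups used 11 points.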
# [5] = qHTS of pediatric cancer cell lines to identify multiple opportunities for drug repurposing: Primary screen for SJ-GBM2 cells (AID 1347091); settings: SJ-GBM2 viability, CellTiter-Glo luminescence, 48 h; series mostly up to 46 µM
# How it was run: as §1
# [6] = qHTS of pediatric cancer cell lines to identify multiple opportunities for drug repurposing: Primary screen for A673 cells (AID 1347092); settings: A673 Ewing sarcoma viability, CellTiter-Glo ATP luminescence, 48 h; series mostly up to 46 µM; also: nearly all actives have a fitted effect of over 45% in size
# How it was run: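 Cells are plated, rested 5 h, dosed by pintool, incubated 48 h, then lysed with CellTiter-Glo and read by luminescence. DMSO is the neutral control; bortezomib at 2.3 uM final is the positive control.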
# [7] = qHTS of pediatric cancer cell lines to identify multiple opportunities for drug repurposing: Primary screen for SK-N-MC cells (AID 1347093); settings: SK-N-MC viability, CellTiter-Glo luminescence, 48 h; series mostly up to 46 µM
# How it was run: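 Metabolically active cells were quantified by ATP-dependent luminescence (CellTiter-Glo, 15 min at room temperature) following 48 h treatment. Cells had been plated at 500-1,000 per well and settled for 5 h beforehand.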
# [8] = qHTS of pediatric cancer cell lines to identify multiple opportunities for drug repurposing: Primary screen for BT-37 cells (AID 1347094); settings: BT-37 viability, CellTiter-Glo luminescence, 48 h; series mostly up to 57.3 µM
# How it was run: as §2
# Potency is read from the fitted curve at half-maximal effect.
compound,measurement,setting,value
CCCCOc1ccc(C(=O)CCN2CCCCC2)cc1,Potency,[1],inactive
same,Potency,[2],inactive
same,Potency,[3],21.1 µM (active)
same,Potency,[4],inactive
CCCCOc1cc(C(=O)NCCN(CC)CC)c2ccccc2n1,Potency,[1],inactive
same,Potency,[2],inactive
same,Potency,[3],inactive
same,Potency,[4],inactive
NC(=O)C(=O)N/N=C/c1ccc([N+](=O)[O-])o1,Potency,[1],inactive
same,Potency,[5],inactive
"Cc1c2oc3c(C)ccc(C(=O)N[C@@H]4C(=O)N[C@H](C(C)C)C(=O)N5CCC[C@H]5C(=O)N(C)CC(=O)N(C)[C@@H](C(C)C)C(=O)O[C@@H]4C)c3nc-2c(C(=O)N[C@@H]2C(=O)N[C@H](C(C)C)C(=O)N3CCC[C@H]3C(=O)N(C)CC(=O)N(C)[C@@H](C(C)C)C(=O)O[C@@H]2C)c(N)c1=O (I: T[dV]P[Sar][NMeV] / II: T[dV]P[Sar][NMeV]; ester I:1-I:C, II:1-II:C; linker I:N-II:N via Actinocin(9to1))",Potency,[1],0.0149 µM (active)
same,Potency,[2],0.0211 µM (active)
same,Potency,[6],0.0042 µM (active)
same,Potency,[7],0.0027 µM (active)
same,Potency,[8],0.0028 µM (active)
same,Potency,[3],inactive
same,Potency,[4],0.0422 µM (active)
O=C1[C@H]2CCCC[C@H]2C(=O)N1CCCCN1CCN(c2nsc3ccccc23)CC1,Potency,[1],inactive
same,Potency,[2],inactive
same,Potency,[7],inactive
same,Potency,[8],inactive
same,Potency,[3],inactive
same,Potency,[4],inactive
Cc1c(C)n(Cc2ccccc2)c2ccc(C(=O)OCCN(C)C)cc12,Potency,[1],inactive
same,Potency,[2],inactive
same,Potency,[6],inactive
same,Potency,[8],inactive
same,Potency,[4],inactive
CN1CCC(=C2c3ccccc3Sc3ccccc32)CC1,Potency,[1],inactive
same,Potency,[2],inactive
same,Potency,[3],inactive
same,Potency,[4],inactive
CCN(CCCCOC(=O)c1ccc(OC)c(OC)c1)C(C)Cc1ccc(OC)cc1 (configuration not stated),Potency,[1],inactive
same,Potency,[2],inactive
same,Potency,[6],inactive
same,Potency,[7],inactive
same,Potency,[3],inactive
same,Potency,[4],inactive
CC(=O)Oc1ccc2c(c1)CC[C@@H]1[C@@H]2CC[C@]2(C)[C@@H](O)CC[C@@H]12,Potency,[1],inactive
same,Potency,[2],inactive
same,Potency,[4],inactive
COC(=O)C1=C(C)NC(C)=C(C(=O)O[C@@H]2CCCN(Cc3ccccc3)C2)[C@@H]1c1cccc([N+](=O)[O-])c1,Potency,[1],inactive
same,Potency,[2],inactive
same,Potency,[6],inactive
CCCCCCc1ccc(O)cc1O,Potency,[1],inactive
same,Potency,[2],inactive
same,Potency,[7],inactive
same,Potency,[8],inactive
same,Potency,[4],inactive
CC(C)(C)CC(C)(C)c1ccc(O)c(Cc2ccc(Cl)cc2Cl)c1,Potency,[1],inactive
same,Potency,[5],21.1 µM (active)
same,Potency,[3],13.3 µM (active)
c1ccc(OCc2ccc(CCCN3CCOCC3)cc2)cc1,Potency,[2],inactive
same,Potency,[5],inactive
same,Potency,[6],inactive
same,Potency,[7],inactive
same,Potency,[8],inactive
same,Potency,[3],inactive
same,Potency,[4],inactive
CC(Cc1ccccc1)(NC(=O)CN)c1ccccc1 (configuration not stated),Potency,[2],inactive
same,Potency,[5],inactive
same,Potency,[6],inactive
same,Potency,[7],inactive
same,Potency,[8],inactive
same,Potency,[3],inactive
COc1c(C)c2c(c(O)c1C/C=C(\C)CCC(=O)O)C(=O)OC2,Potency,[1],0.664 µM (active)
same,Potency,[7],0.0841 µM (active)
same,Potency,[8],0.389 µM (active)
same,Potency,[3],29.9 µM (active)
COc1ccc(C2C(=O)c3ccccc3C2=O)cc1,Potency,[2],inactive
same,Potency,[5],inactive
same,Potency,[6],inactive
same,Potency,[7],inactive
same,Potency,[8],inactive
same,Potency,[3],inactive
same,Potency,[4],inactive
Cc1nc2n(c(=O)c1CCN1CCC(c3noc4cc(F)ccc34)CC1)CCC[C@H]2O,Potency,[2],inactive
same,Potency,[5],inactive
same,Potency,[6],inactive
same,Potency,[7],inactive
same,Potency,[8],inactive
same,Potency,[3],inactive
same,Potency,[4],inactive
CC[C@@H](CO)NCCN[C@@H](CC)CO,Potency,[2],inactive
same,Potency,[5],inactive
same,Potency,[6],inactive
same,Potency,[7],inactive
same,Potency,[8],inactive
same,Potency,[3],inactive
same,Potency,[4],inactive
CCCCCCC[N+](CC)(CC)CCCCc1ccc(Cl)cc1,Potency,[2],26.6 µM (active)
same,Potency,[5],10.6 µM (active)
same,Potency,[6],3.35 µM (active)
same,Potency,[7],3.35 µM (active)
same,Potency,[8],8.71 µM (active)
same,Potency,[3],10.6 µM (active)
COc1ccc(/C=C/C(=O)c2ccc(OC)cc2OC)cc1,Potency,[1],inactive
same,Potency,[4],inactive
CCn1cc(C(=O)O)c(=O)c2cnc(N3CCCC3)nc21,"activity change, negative = cytotoxic",[2],-3.72% [at 9.22 µM]
same,"activity change, negative = cytotoxic",[5],-2.71% [at 9.22 µM]
same,"activity change, negative = cytotoxic",[6],-17.7% [at 9.22 µM]
same,"activity change, negative = cytotoxic",[7],-9.99% [at 9.22 µM]
same,"activity change, negative = cytotoxic",[8],0.276% [at 11.5 µM]
same,"activity change, negative = cytotoxic",[3],-3.37% [at 9.22 µM]
same,"activity change, negative = cytotoxic",[4],4.46% [at 9.22 µM]
CC(=O)OCC(=O)NCCCOc1cccc(CN2CCCCC2)c1,Potency,[2],inactive
same,Potency,[5],inactive
same,Potency,[6],inactive
same,Potency,[7],inactive
same,Potency,[8],inactive
same,Potency,[3],inactive
same,Potency,[4],inactive
